# Several values for one entry are separate records, joined by “and”; a condition that tells them apart may be missing. Equal entries are not always repeated. Inconclusive results are not listed. Activity calls are given as the source filed them. Calls follow the shape of the dose curve; as a rule, active = well fitted inhibition curve with a large enough effect in the repeat runs; inconclusive = weak or mixed curves; inactive = no such curve, though single readings can be large or run the other way.
# Molecular target: Cytochrome P450 2C9 (Homo sapiens) (UniProt P11712)
# Sequence (P11712 whole entry, looked up): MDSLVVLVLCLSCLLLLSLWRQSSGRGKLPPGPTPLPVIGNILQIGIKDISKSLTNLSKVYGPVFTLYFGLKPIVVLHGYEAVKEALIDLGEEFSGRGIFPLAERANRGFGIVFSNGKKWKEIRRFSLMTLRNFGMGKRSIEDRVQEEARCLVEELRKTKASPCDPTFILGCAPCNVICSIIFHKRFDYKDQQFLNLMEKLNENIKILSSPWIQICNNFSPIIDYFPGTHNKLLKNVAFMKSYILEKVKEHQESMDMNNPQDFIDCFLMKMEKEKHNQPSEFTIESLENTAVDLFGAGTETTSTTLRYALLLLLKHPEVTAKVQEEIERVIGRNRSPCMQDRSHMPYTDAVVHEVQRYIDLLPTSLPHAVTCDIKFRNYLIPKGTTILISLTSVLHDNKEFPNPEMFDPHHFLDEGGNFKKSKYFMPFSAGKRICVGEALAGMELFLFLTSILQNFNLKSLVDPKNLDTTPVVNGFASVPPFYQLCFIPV
# Assay: Cytochrome P450 Family 2 Subfamily C Member 9 (CYP2C9) small molecule antagonists: luciferase reporter qHTS assay (AID 1671198); also: nearly all actives have a fitted effect of over 50% in size
# Details: P450-Glo CYP2C9 enzyme assay, luciferin luminescence; series mostly up to 115 µM; activity change, negative = inhibition: at the top concentration
# Source text: U.S. Tox21 Program National Center for Advancing Translational Sciences [NCATS] U.S. Environmental Protection Agency [EPA] National Institutes of Environmental Health Sciences [NIEHS] National Toxicology Program [NTP] U.S. Food and Drug Administration [FDA] Tox21 Assay Overview: Cytochrome P450 (CYP) enzymes are membrane-bound hemeproteins that play a key role in metabolism of drugs and xenobiotics. Evaluation of the effect of chemicals on CYP isozymes is useful to minimize the adverse drug reactions and toxicities in drug development process. Tox21 chemicals were tested for their effect on CYP enzyme activities by using P450-Glo (TM) screening systems (Promega Corporation, Madison, WI). These systems provide a luminescent method containing proluciferin substrates and are converted to luciferin products by CYP isozymes. The luciferin products formed are detected with a luciferin detection reagent, and the amount of light produced is proportional to CYP activity. P450-Glo (TM) CYP2C9 screening system (Catalog. No. V9790) was used to detect the compounds that interfere in CYP2C9 activity.
# Tox21 Assay Protocol Summary: Two ul of enzyme-substrate mix was dispensed into medium binding white/solid 1536-well plates (Greiner Bio-One North America Inc., Monroe, NC) using a BioRaptr Flying Reagent Dispenser (FRD, Beckman Coulter, Brea, CA). […] The assay plates were incubated at room temperature for 10 min. Then 2 ul of NADPH regeneration solution was added to each well of the assay plates using an FRD and incubated at 37C for 1 h. The reaction was stopped by adding 4 ul of detection reagent using an FRD and after 20 min incubation at room temperature the luminescence signal was measured using a ViewLux plate reader (Perkin Elmer, Shelton, CT). Data were expressed as relative luminescence units.
# % is scaled to controls: 0 for no effect and ±100 for the full control effect; potency is read from the fitted curve at half-maximal effect.
SMILES,Potency,"activity change, negative = inhibition"
CC(C)CCCCCCCOP(=O)(Oc1ccccc1)Oc1ccccc1,6.36 µM (active),–
O=[N+]([O-])c1cc([N+](=O)[O-])c2ccccc2c1,–,12.1% (inactive)
O=C(CCl)C(Cl)Cl,40.3 µM (active),–
N#C/C=C/C#N,37.3 µM (active),–
Clc1ccc(Oc2ccccc2)cc1,–,-26.3% (inactive)
CC(C)(C)OO,–,-7.58% (inactive)
CC(C)(C)C(O)/C(=C\c1ccc(Cl)cc1Cl)n1cncn1 (stereo not given),4.83 µM (active),–
CCCCCCCCCCCCCCCCCCn1cc[n+](C)c1,50 µM (active),–
CC(C)(COCC1CO1)COCC1CO1 (stereo not given),–,-8.57% (inactive)
COc1cc(C=O)cc2c1[C@H](COC(N)=O)[C@]1(OC(C)=O)ON2C[C@H]2[C@@H]1N2C(C)=O,–,-15.4% (inactive)
CCCCN(CCCC)C(=S)[S-].CCCCN(CCCC)C(=S)[S-].[Zn+2],20 µM (active),–
C[C@@H]1CC[C@@]2(OC1)O[C@H]1[C@@H](O)[C@H]3[C@@H]4CC[C@H]5C[C@@H](O[C@@H]6O[C@H](CO)[C@H](O[C@@H]7O[C@H](CO)[C@@H](O)[C@H](O[C@@H]8OC[C@@H](O)[C@H](O)[C@H]8O)[C@H]7O[C@@H]7O[C@H](CO)[C@@H](O)[C@H](O[C@@H]8O[C@H](CO)[C@@H](O)[C@H](O)[C@H]8O)[C@H]7O)[C@H](O)[C@H]6O)[C@H](O)C[C@]5(C)[C@H]4CC[C@]3(C)[C@H]1[C@@H]2C,–,-13% (inactive)
C[C@]12CC[C@H](O)C[C@H]1CC[C@@H]1[C@@H]2C[C@@H](O)[C@]2(C)[C@@H](C3=CC(=O)OC3)CC[C@]12O,–,-11.4% (inactive)
N#Cc1c(-c2ccc(Cl)cc2)[nH]c(C(F)(F)F)c1Br,11.2 µM (active),–
O=[N+]([O-])c1cc(C(F)(F)F)c(Cl)c([N+](=O)[O-])c1Cl,12.6 µM (active),–
Clc1ccc(C(c2ccc(Cl)cc2)C(Cl)(Cl)Cl)cc1,2.26 µM (active) and 10 µM (active) and 3.89 µM (active),–
CCc1cc(C)cc(CC)c1-c1c(OC(=O)C(C)(C)C)n2n(c1=O)CCOCC2,–,-10.5% (inactive)
N#CCCO,–,-2.3% (inactive)
C[C@@H]1O[C@@H](O[C@H]2C[C@@H](O)[C@]3(CO)[C@H]4[C@H](O)C[C@]5(C)[C@@H](C6=CC(=O)OC6)CC[C@]5(O)[C@@H]4CC[C@]3(O)C2)[C@H](O)[C@H](O)[C@H]1O,inactive,–
N#CCc1ccc(Cl)cc1,–,-19.7% (inactive)

SMILES,Potency,"activity change, negative = inhibition"
Oc1ccc2ccc3cccc4ccc1c2c34,35.6 µM (active),–
CC(C)[C@H](C(=O)O[C@H](C#N)c1cccc(Oc2ccccc2)c1)c1ccc(Cl)cc1,5.63 µM (active),–
CCCN(CCC)c1c([N+](=O)[O-])cc(S(N)(=O)=O)cc1[N+](=O)[O-],5.12 µM (active),–
BrCBr,–,-9.19% (inactive)
C1CCC2CCCCC2C1 (stereo not given),–,-3.32% (inactive)
CC(c1ccc(O)cc1)c1ccc(O)cc1,59.3 µM (active) and 35.6 µM (active),–
CC1(C)[C@H](C(=O)O[C@H](C#N)c2cccc(Oc3ccccc3)c2)[C@@H]1/C=C(\Cl)C(F)(F)F,8.28 µM (active) and 7.96 µM (active),–
Oc1ccc(I)cc1,71 µM (active),–
CCOP(=S)(OCC)SCS(=O)(=O)CC,12.6 µM (active),–
CCOP(=S)(OCC)SCCS(=O)(=O)CC,0.894 µM (active),–
ClC(Cl)=C(c1ccc(Cl)cc1)c1ccc(Cl)cc1,14.5 µM (active) and 12.6 µM (active),–
Cc1ccc(CCl)cc1,–,-10.7% (inactive)
O=C1c2ccccc2C(=O)C1C(=O)C(c1ccccc1)c1ccc(Cl)cc1 (stereo not given),0.0252 µM (active),–
CCOC(=O)C1(c2ccccc2)CCN(CCC(C#N)(c2ccccc2)c2ccccc2)CC1,3.09 µM (active),–
CC1CCC(C(C)C)C(OC(=O)c2ccccc2N)C1 (stereo not given),2.48 µM (active),–
S=C(SSC(=S)N1CCCCC1)N1CCCCC1,6.92 µM (active),–
COP(=O)(OC)SCn1c(=O)oc2cc(Cl)cnc21,31.7 µM (active),–
CC(C)OS(C)(=O)=O,–,3.17% (inactive)
N#Cc1ccc(O)cc1,–,17.2% (inactive)
COP(N)(=S)OC,–,-19.8% (inactive)

# From PubChem BioAssay (Tox21)
